Source: PubChem BioAssay
Shown are actives, neighbours in structure and some others; about 3.8% of the full set was active somewhere.
PrP 5UTR inh: inhibition of PrP 5' UTR reporter expression; cell-based PrP 5' UTR mRNA reporter, plate reader; AID 488862, 2010; inhibition, % (no concentration beside the values); 340,000 compounds, 0.35% hits; in the data active = inhibition above about 52%
PrPC surface inh: inhibitors of human cell surface prion protein PrPC, primary screen, cell-based, TR-FRET; TR-FRET read-out; Major prion protein (Homo sapiens), P04156; inhibition, % at 13.8 µM; 370,000 compounds, 0.43% hits; in the data active = inhibition above about 24%
GDH-TPI counter: GDH-TPI coupling enzyme inhibitors, primary screen, artefact control for M. tuberculosis FBA inhibitor project, biochemical, absorbance, full deck. GDH-TPI coupled enzyme counterscreen, NADH absorbance. 360,000 compounds, 1.2% hits. inhibition, % at 4.8 µM; in the data active = inhibition above about 30%
Mtb hypoxia rep: PubChem AID 1159583 | M. tuberculosis hypoxia-regulated fluorescent reporter, fluorescence | fluorescence inhibition, % (test concentration not listed) | 300,000 compounds, 0.1% hits; in the data active = fluorescence inhibition mostly above about 23%, no sharp cut-off; inactive = mostly below about 17%
Y pestis TopoI: Yersinia pestis topoisomerase I inhibitors, primary screen, biochemical, cleavage product accumulation, plate reader, single point; activity, % at 10 µM; DNA topoisomerase I (Yersinia pestis CO92); AID 504884, 2011; Y. pestis Topo-I cleavage product accumulation; 360,000 compounds, 0.064% hits; in the data active = activity above about 50%, passing the limit was not always enough
Mtb FBA inh: Mtb FBA enzyme inhibitors, primary screen, biochemical, fluorescence, strain H37Rv; Fructose-bisphosphate aldolase (Mycobacterium tuberculosis (strain ATCC 25618 / H37Rv)), …; purified M. tuberculosis FBA, fluorescence read-out; inhibition, % at 1 µM; 360,000 compounds, 2.3% hits; AID 588726, 2011; in the data active = inhibition above about 27%
Target sequence (P9WQA3 whole entry, looked up): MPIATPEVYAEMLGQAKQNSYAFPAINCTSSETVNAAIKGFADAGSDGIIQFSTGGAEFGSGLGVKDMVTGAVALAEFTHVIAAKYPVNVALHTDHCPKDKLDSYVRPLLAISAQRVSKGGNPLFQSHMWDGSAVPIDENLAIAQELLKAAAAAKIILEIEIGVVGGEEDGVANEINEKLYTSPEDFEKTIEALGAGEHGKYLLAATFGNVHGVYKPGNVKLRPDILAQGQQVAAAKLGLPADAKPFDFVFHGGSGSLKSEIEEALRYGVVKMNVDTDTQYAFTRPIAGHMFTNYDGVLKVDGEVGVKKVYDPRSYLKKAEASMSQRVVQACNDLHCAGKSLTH
Hits are given with their value.

How did O=C(NCC1CC1)C1(C(F)(F)F)CC(=CCc2ccccc2)CCCO1 (stereo unspecified) do in these assays?
Mtb hypoxia rep: inactive

Results for CCCSc1ccc(C2N[C@@](Cc3ccccc3)(C(=O)OC)C3C(=O)N(CC)C(=O)C23)cc1 (stereo partly specified) ?
Mtb hypoxia rep: inactive

What do the screens show for `CC(/C=C/c1ccc2c(c1)OCO2)=N/NC(=O)c1ccncc1`?
PrP 5UTR inh: inactive; PrPC surface inh: inactive; GDH-TPI counter: 48; Y pestis TopoI: inactive; Mtb FBA inh: inactive

Results for COc1cccc(-c2c(NC(=O)c3ccco3)oc3ccc(Cl)cc3c2=O)c1 ?
PrP 5UTR inh: inactive; PrPC surface inh: inactive; GDH-TPI counter: 36; Mtb hypoxia rep: inactive; Y pestis TopoI: inactive; Mtb FBA inh: inactive

What do the screens show for `CC(C)OCCCn1c(=NC(=O)c2cccs2)c(C#N)cc2c(=O)n3ccccc3nc21`?
PrPC surface inh: inactive; GDH-TPI counter: inactive; Mtb hypoxia rep: inactive; Y pestis TopoI: inactive; Mtb FBA inh: active

Results for CCOP(=O)(OCC)c1nc(/C=C/c2ccccc2)oc1NCc1ccccc1 ?
PrP 5UTR inh: inactive; PrPC surface inh: inactive; GDH-TPI counter: 37; Mtb hypoxia rep: inactive; Y pestis TopoI: inactive; Mtb FBA inh: active

What do the screens show for `COc1ccc(C(C)=NNC(=O)C2C3CCCCC32)c(OC)c1` (stereo unspecified)?
Mtb hypoxia rep: inactive

How did O=[N+]([O-])c1cccc(C(=NN=Cc2ccccc2Br)C23CN4CN(CN(C4)C2)C3)c1 do in these assays?
Mtb hypoxia rep: inactive

Results for CC1Oc2ccccc2C=C1C=NNC(=O)c1ccccc1O (stereo unspecified) ?
Mtb hypoxia rep: inactive

What do the screens show for `Cc1occc1C(=O)N/N=C/c1ccc2c(c1)OCO2`?
PrP 5UTR inh: inactive; PrPC surface inh: inactive; GDH-TPI counter: 46.5; Y pestis TopoI: inactive; Mtb FBA inh: inactive

How did CCOc1cc(C=Cc2cc(C(F)(F)F)[nH]c(=O)n2)ccc1O do in these assays?
Mtb hypoxia rep: inactive

What do the screens show for `CSc1nc(N)c(C#N)c(-c2ccc(Cl)cc2)c1C#N`?
PrP 5UTR inh: inactive; PrPC surface inh: inactive; GDH-TPI counter: 32.8; Y pestis TopoI: inactive; Mtb FBA inh: inactive

Results for COc1ccccc1C(=O)NCC(=O)N=Nc1c(O)n(C(C)C)c2ccccc12 ?
PrP 5UTR inh: inactive; PrPC surface inh: inactive; GDH-TPI counter: 31; Mtb hypoxia rep: inactive; Y pestis TopoI: inactive; Mtb FBA inh: inactive

How did COC(=O)c1oc2ccccc2c1N do in these assays?
PrP 5UTR inh: inactive; PrPC surface inh: inactive; GDH-TPI counter: inactive; Mtb hypoxia rep: inactive; Y pestis TopoI: inactive; Mtb FBA inh: inactive

Results for O=C(CN1CCN(Cc2ccccc2)CC1)N/N=C\C=C/c1ccco1 ?
PrP 5UTR inh: inactive; PrPC surface inh: inactive; GDH-TPI counter: 43.2; Y pestis TopoI: inactive; Mtb FBA inh: inactive

What do the screens show for `COc1ccc(C=NNC(=O)c2cccc(NC(=O)c3ccccc3)c2)c(C(=O)O)c1OC`?
Mtb hypoxia rep: inactive

Results for CCOC(=O)C1C(=O)C=C(c2ccc(C)cc2)CC1c1ccco1 (stereo unspecified) ?
PrP 5UTR inh: inactive; PrPC surface inh: inactive; GDH-TPI counter: inactive; Mtb hypoxia rep: inactive; Y pestis TopoI: inactive; Mtb FBA inh: inactive

What do the screens show for `COc1ccc(CCNc2oc(-c3cccc4ccccc34)nc2P(=O)(OC)OC)cc1OC`?
PrP 5UTR inh: inactive; PrPC surface inh: inactive; GDH-TPI counter: inactive; Mtb hypoxia rep: inactive; Y pestis TopoI: inactive; Mtb FBA inh: 188

What do the screens show for `CCOC(=O)C1C2COc3ccc(C)cc3C2N2C(=O)C(C)NC(=O)[C@@]12C` (stereo partly specified)?
Mtb hypoxia rep: inactive

What do the screens show for `COc1ccc(C2Nc3ccccc3C(=O)N2Cc2ccncc2)cc1COc1ccc(NC(C)=O)cc1` (stereo unspecified)?
PrPC surface inh: inactive

How did O=c1[nH]c(-c2ccccn2)cc2ccccc12 do in these assays?
PrP 5UTR inh: inactive; PrPC surface inh: inactive; GDH-TPI counter: inactive; Mtb hypoxia rep: inactive; Y pestis TopoI: inactive; Mtb FBA inh: 121

How did Cc1c(NC(=S)N/N=C/C=C/c2ccc([N+](=O)[O-])cc2)c(=O)n(-c2ccccc2)n1C do in these assays?
PrP 5UTR inh: inactive; PrPC surface inh: inactive; GDH-TPI counter: 32; Y pestis TopoI: inactive; Mtb FBA inh: inactive

Results for O=C1NC(=S)N/C1=C/c1cccnc1 ?
PrP 5UTR inh: inactive; PrPC surface inh: inactive; GDH-TPI counter: 45.0; Mtb hypoxia rep: inactive; Y pestis TopoI: inactive; Mtb FBA inh: inactive

How did CC1=NNC(=O)C1CC(=O)NN=C/C=C/c1ccccc1 (stereo unspecified) do in these assays?
Mtb hypoxia rep: inactive
